Assay results: the supplement of paper PMC8371130
Where a name gives a salt, the structure may show the parent alone.

Test system: HL-1
Assay: relative cell viability (CellTiter-Glo) vs DMSO control (% of DMSO control); higher = more viable cells
In short: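 HL-1 mouse atrial cardiomyocytes were seeded into 384-well plates at 1000 cells per well along with compounds at 40, 200, 1000 or 5000 nM in 0.01% DMSO. After one day, the cells were moved to a hypoxic workstation (1% O2) for 48 h and then reoxygenated for 24 h in a normal incubator, while others remained in normoxia for the same period. Cell viability was measured by CellTiter-Glo luminescence and normalised to vehicle-treated control cells.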

[1] = oxygen condition: hypoxia 48 h (1% O2) + reoxygenation 24 h, 40 nM
[2] = oxygen condition: hypoxia 48 h (1% O2) + reoxygenation 24 h, 200 nM
[3] = oxygen condition: hypoxia 48 h (1% O2) + reoxygenation 24 h, 1000 nM
[4] = oxygen condition: hypoxia 48 h (1% O2) + reoxygenation 24 h, 5000 nM
[5] = oxygen condition: normoxia 72 h, 40 nM
[6] = oxygen condition: normoxia 72 h, 200 nM
[7] = oxygen condition: normoxia 72 h, 1000 nM
[8] = oxygen condition: normoxia 72 h, 5000 nM

Structure (SMILES) | relative cell viability [1] | relative cell viability [2] | relative cell viability [3] | relative cell viability [4] | relative cell viability [5] | relative cell viability [6] | relative cell viability [7] | relative cell viability [8]
CCCCCCCCOc1ccccc1C(=O)Nc1ccc(C(=O)OCC[N+](C)(CC)CC)cc1 [Otilonium Bromide] | 101 | 107 | 108 | 114 | 107 | 105 | 110 | 114
COC(c1ccccc1)(c1ccccc1)[C@H](Oc1nc(C)cc(C)n1)C(=O)O [Ambrisentan] | 105 | 97.3 | 109 | 105 | 95.1 | 94 | 102 | 99.8
OCCOCCN1CCN(C2=Nc3ccccc3Sc3ccccc32)CC1 [Quetiapine fumarate] | 98.9 | 104 | 106 | 104 | 103 | 106 | 108 | 108
CC(C)C[C@H](NC(=O)[C@@H](O)[C@H](N)Cc1ccccc1)C(=O)O [Ubenimex] | 99.1 | 95.6 | 98.2 | 103 | 101 | 98.8 | 99.7 | 108
O=C(c1cc(Cc2n[nH]c(=O)c3ccccc23)ccc1F)N1CCN(C(=O)C2CC2)CC1 [Olaparib] | 86.7 | 84.4 | 76.2 | 61.1 | 79 | 86.6 | 70.1 | 60
COc1cc2/c(=N/c3ccc(Br)cc3F)nc[nH]c2cc1OCC1CCN(C)CC1 [Vandetanib] | 110 | 115 | 115 | 102 | 113 | 112 | 116 | 102
CCOC(=O)C1=C[C@@H](OC(CC)CC)[C@H](NC(C)=O)[C@@H](N)C1 [Oseltamivir phosphate] | 94.9 | 99.4 | 99.5 | 111 | 103 | 101 | 105 | 111
O=C(O)/C=C/c1ccc(Cn2ccnc2)cc1 [Ozagrel] | 102 | 97.4 | 85.7 | 29.5 | 105 | 107 | 90 | 18
CN(C)CC/C=C1/c2ccccc2Sc2ccc(Cl)cc21 [Chlorprothixene] | 105 | 112 | 102 | 115 | 108 | 107 | 118 | 118
COC(=O)C1=C(C)NC(C)=C(C(=O)OCCN(C)Cc2ccccc2)C1c1cccc([N+](=O)[O-])c1 (stereo not drawn) [Nicardipine HCl] | 107 | 111 | 112 | 114 | 107 | 106 | 105 | 122
CCCC(=O)OCOC(=O)C1=C(C)NC(C)=C(C(=O)OC)C1c1cccc(Cl)c1Cl (stereo not drawn) [Cleviprex] | 106 | 90.5 | 93.1 | 98 | 91.9 | 91.8 | 96.5 | 96.4
Nc1ccn([C@@H]2O[C@H](CO)[C@@H](O)[C@H]2O)c(=O)n1 [Cytidine] | 101 | 101 | 105 | 106 | 106 | 107 | 101 | 106
O=C(NC[C@H]1CN(c2ccc(N3CCOCC3=O)cc2)C(=O)O1)c1ccc(Cl)s1 [Rivaroxaban] | 91.5 | 106 | 99.8 | 112 | 99 | 90.8 | 103 | 92.1
CC(=O)[C@H]1CC[C@H]2[C@@H]3C=CC4=CC(=O)CC[C@@]4(C)[C@@H]3CC[C@]12C [Dydrogesterone] | 97.1 | 99 | 106 | 105 | 100 | 98.8 | 96.7 | 105
c1cnc2cc3c(cc2n1)[C@@H]1CNC[C@H]3C1 [Varenicline tartrate] | 106 | 105 | 110 | 106 | 106 | 102 | 112 | 97.8
CC(Oc1c(Cl)cccc1Cl)C1=NCCN1 (stereo not drawn) [Lofexidine  HCl] | 99.4 | 101 | 99.6 | 118 | 98.3 | 103 | 89.6 | 108
CC(C)(C)NC(=O)[C@H]1CC[C@H]2[C@@H]3CC[C@H]4NC(=O)C=C[C@]4(C)[C@H]3CC[C@]12C [Finasteride] | 100 | 106 | 106 | 117 | 115 | 110 | 111 | 113
COc1nc(C)nc(Cl)c1NC1=NCCN1 [Moxonidine] | 103 | 97.1 | 99.6 | 112 | 110 | 103 | 107 | 111
C=C1/C(=C\C=C2/CCC[C@]3(C)[C@@H]([C@H](C)CCCC(C)C)CC[C@@H]23)C[C@@H](O)C[C@@H]1O [Alfacalcidol] | 109 | 104 | 118 | 106 | 108 | 104 | 88.5 | 106
Fc1ccc(C(c2ccc(F)cc2)N2CCN(C/C=C/c3ccccc3)CC2)cc1 [Flunarizine 2HCl] | 93.6 | 100 | 98.7 | 117 | 107 | 99.7 | 109 | 114
CCOC(=O)C1=C(C)NC(C)=C(C(=O)OCC)C1c1ccccc1/C=C/C(=O)OC(C)(C)C [Lacidipine] | 109 | 102 | 100 | 102 | 106 | 104 | 106 | 106
